PubChem BioAssay

How the values were obtained:
[1] = tested on: Human papillomavirus type 1a protein E7 (residues 44-93); test: HPV1a E7 fragment binders on microarrays, primary screen, biochemical, small-molecule microarray, residues 44-93, 635 nm fluorescence (AID 1108); conditions: small-molecule microarray binding, fluorescence 635 nm; higher = more signal;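 note: E7 fragment applied at 1 µg/mL in TBST for 1 h at 4 C; score combines spot fluorescence with its signal to noise ratio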
[2] = modulators of HCV replicon luciferase signal, primary screen, HCV replication inhibitor project, Huh7 cells, luciferase reporter (AID 1109); conditions: 48 h, higher = more signal;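 note: huh7 hepatoma cells harbouring a luciferase neomycin HCV replicon reporter; luciferase luminescence as measure of HCV replicon replication; test concentration not given here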
[3] = biological target: Left-right determination factor 2 (Homo sapiens) (UniProt O00292); test: LEFTY2 binders on small-molecule microarrays, primary screen, biochemical, small-molecule microarray, 635 nm fluorescence scan (AID 1110); conditions: LEFTY2 binding, higher = more signal
[4] = biological target: Calmodulin-1 (Homo sapiens) (UniProt P0DP23); test: CALM1 binders on microarrays, EGTA buffer, profiling panel, biochemical, small-molecule microarray, Cy5-labelled CALM1 (AID 1111); conditions: Cy5-CALM1 binding fluorescence, higher = more signal;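 note: labelled calmodulin applied in Tris saline Tween buffer holding calcium plus EGTA and DTT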
[5] = biological target: Calmodulin-1 (Homo sapiens) (UniProt P0DP23); test: calcium-bound CALM1 binders on microarrays, profiling panel, artefact control for SMM control-protein annotation, biochemical, small-molecule microarray, Cy5-labelled CALM1, plus calcium (AID 1112); conditions: Cy5-CALM1 binding fluorescence, higher = more signal;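 note: score merges spot fluorescence with signal to noise from triplicate slides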
[6] = small-molecule microarray binders of probe aWnt5a, primary screen, biochemical, biotinylated probe, 635/667 nm fluorescence (AID 1113); conditions: higher = more signal;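 note: score merges 667 nm fluorescence intensity with signal-to-noise per printed feature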
[7] = small-molecule microarray binders of probe aShh, primary screen, biochemical, biotinylated probe, 635/667 nm fluorescence (AID 1114); conditions: higher = more signal;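 note: probe is biotin-labelled aShh protein from a stem cell growth factor screen; measures binding of labelled protein to compounds printed on the slide; score merges feature fluorescence at 667 nm with signal-to-noise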
[8] = small-molecule microarray binders of probe aNog, primary screen, biochemical, biotinylated probe, 635/667 nm fluorescence (AID 1115); conditions: higher = more signal;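 note: probe is biotinylated aNog protein used at 0.15 µg/mL for 1 h at 4 C; z-score combines 667 nm fluorescence of each spot with its signal to noise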
[9] = biological target: Torsin-1A-interacting protein 1 (Homo sapiens) (UniProt Q5JTV8); test: LAP1 binders from COS7 cell lysate, primary screen, small-molecule microarray, 635/667 nm fluorescence (AID 1116); conditions: COS7-hLAP1 lysate binding, 635 nm fluorescence, higher = more signal
[10] = biological target: Alpha-bungarotoxin (Bungarus multicinctus) (UniProt P60615); test: alpha-bungarotoxin binders on microarray, profiling panel, artefact control for SMM control protein annotation, biochemical, small-molecule microarray, Alexa647 label, 635/667 nm fluorescence (AID 1117); conditions: alpha-BTX-A647 binding fluorescence, higher = more signal
Sequence of Alpha-bungarotoxin (Bungarus multicinctus) (P60615 whole entry, looked up): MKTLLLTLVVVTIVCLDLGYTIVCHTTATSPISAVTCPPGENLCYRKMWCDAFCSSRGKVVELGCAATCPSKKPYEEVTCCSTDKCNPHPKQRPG

Sequence of Torsin-1A-interacting protein 1 (Homo sapiens) (Q5JTV8 whole entry, looked up): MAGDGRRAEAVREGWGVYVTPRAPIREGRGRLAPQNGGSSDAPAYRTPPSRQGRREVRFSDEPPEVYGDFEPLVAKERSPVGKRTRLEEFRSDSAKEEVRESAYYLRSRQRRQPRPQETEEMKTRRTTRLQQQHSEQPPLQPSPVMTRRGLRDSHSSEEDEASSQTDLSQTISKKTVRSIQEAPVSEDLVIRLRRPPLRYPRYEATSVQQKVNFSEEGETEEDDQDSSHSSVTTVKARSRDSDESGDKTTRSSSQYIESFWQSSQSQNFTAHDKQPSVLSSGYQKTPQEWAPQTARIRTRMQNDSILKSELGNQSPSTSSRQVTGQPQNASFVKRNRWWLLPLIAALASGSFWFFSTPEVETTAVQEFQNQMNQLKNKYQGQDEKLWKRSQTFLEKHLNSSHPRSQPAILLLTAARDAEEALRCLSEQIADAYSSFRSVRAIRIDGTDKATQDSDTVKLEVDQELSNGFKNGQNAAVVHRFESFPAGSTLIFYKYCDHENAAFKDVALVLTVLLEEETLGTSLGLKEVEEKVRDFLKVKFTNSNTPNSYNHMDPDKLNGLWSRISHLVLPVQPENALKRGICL
Sequence of Left-right determination factor 2 (Homo sapiens) (O00292 whole entry, looked up): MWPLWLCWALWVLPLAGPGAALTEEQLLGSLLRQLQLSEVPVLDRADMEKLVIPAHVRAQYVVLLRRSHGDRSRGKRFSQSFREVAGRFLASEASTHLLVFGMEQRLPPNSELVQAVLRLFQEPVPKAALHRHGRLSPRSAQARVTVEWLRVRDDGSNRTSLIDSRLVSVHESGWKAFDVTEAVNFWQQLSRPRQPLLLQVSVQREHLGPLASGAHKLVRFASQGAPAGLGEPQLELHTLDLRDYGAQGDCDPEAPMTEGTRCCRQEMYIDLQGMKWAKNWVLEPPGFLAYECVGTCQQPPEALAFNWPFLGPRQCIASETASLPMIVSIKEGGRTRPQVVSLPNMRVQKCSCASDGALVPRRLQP

| Structure (SMILES) | composite z-score [1] | z-score [2] | composite z-score [3] | composite z-score [4] | composite z-score [5] | composite z-score [6] | composite z-score [7] | composite z-score [8] | composite z-score [9] | composite z-score [10] |
| --- | --- | --- | --- | --- | --- | --- | --- | --- | --- | --- |
| COC(=O)[C@]1(CCC(=O)OC(C)(C)C)N=C(c2ccc(OCCCO)cc2)O[C@@H]1c1ccccc1CN=[N+]=[N-] | -0.0058 | -3.32 | -0.684 | 0.884 | 0.367 | -0.0045 | 0.147 | 0.977 | 0.157 | 0.869 |
| C=CC1(C(=O)OC)CC=C(C(=O)OC)CC1 (stereo not given) | 1.1 | -0.928 | 1.24 | 0.887 | 0.234 | -0.141 | 1.1 | -0.0689 | 1.1 | 0.605 |
| COc1ccc(C#Cc2ccc3c(c2)[C@]2(C(=O)N3)[C@H](C(=O)Nc3nc4ccccc4s3)[C@H]3C(=O)O[C@H](c4ccccc4)[C@H](c4ccccc4)N3[C@@H]2c2ccc(O)cc2)cc1 | 1.42 | -1.04 | 0.653 | 1.7 | 0.782 | 0.383 | 1.3 | 2.23 | 0.934 | 1.66 |
| C=C[C@@H](COC(=O)OC(C)(C)C)N(Cc1ccc(OC)cc1)S(=O)(=O)c1ccc(Br)cc1 | 1.28 | -0.987 | 0.537 | -0.042 | -0.439 | -0.0977 | 0.0121 | -0.326 | 0.173 | 0.268 |
| COc1ccc(C(O)C2C=CC3C(=O)N(Cc4ccccc4)C(=O)C3N2n2cnnc2)cc1OCc1ccccc1 (stereo not given) | 0.958 | -1.04 | -0.355 | 0.0367 | -0.485 | -0.096 | -0.18 | 0.393 | 0.383 | 0.161 |
| CC(C)C(=C=CC[C@H](O)c1ccc(OCCO)cc1)CCO | 1.39 | -0.119 | 0.131 | 0.219 | -0.729 | -0.0107 | 0.163 | 0.508 | 0.828 | 0.663 |
| COCCOC(=O)N1C(=O)[C@@]2(c3cc(C#CCC(C(=O)OC)C(=O)OC)ccc31)[C@H](c1ccccc1OCCO)N1[C@H](c3ccccc3)[C@H](c3ccccc3)OC(=O)[C@H]1[C@@H]2C(=O)N1CCN(c2ncccn2)CC1 | 1.37 | -1.99 | 0.755 | 1.92 | 1.18 | 0.102 | 0.166 | 0.277 | 2.01 | 0.771 |
| C=CCN1C(=O)[C@@]2(CC=C)N=C(c3ccc(OCCCO)cc3)O[C@H]2c2ccccc21 | 1.41 | -2.48 | 0.984 | 3.11 | 0.0457 | 0.026 | -0.0886 | 0.808 | 1.62 | 0.951 |
| C=CCNC(=O)[C@@H]1[C@H]2C(=O)O[C@H](c3ccccc3)[C@H](c3ccccc3)N2[C@H](c2ccc(O)cc2)[C@@]12C(=O)N(C(=O)OCCOC)c1ccc(C#CCNC(N)=O)cc12 | 1.32 | -0.578 | 0.31 | 1.83 | 0.294 | 0.0017 | 1.68 | 0.681 | 1.45 | 0.83 |
| COc1cc2c(cc1OC)CN(C(=O)[C@@H]1[C@H]3C(=O)O[C@H](c4ccccc4)[C@H](c4ccccc4)N3[C@H](c3ccccc3OCCO)[C@@]13C(=O)Nc1ccc(C#CCCO)cc13)CC2 | 1.35 | -2.36 | 0.268 | 1.16 | 0.104 | -0.133 | 0.292 | 1.16 | 2.22 | 1.49 |
| C=C[C@H](C)[C@@H](OC(=O)Nc1ccc(OC)cc1)c1ccc(O)c2ccccc12 | -0.626 | -3.43 | -0.239 | -0.582 | -0.461 | -0.178 | 0.318 | 0.152 | 0.534 | -0.177 |
| Cc1ccc([C@@H]2C[C@@H](Sc3ccccc3)[C@H](C(=O)O)CN2S(=O)(=O)c2ccc(C)cc2)cc1 | 1.47 | -0.733 | 0.0973 | 1.66 | 0.481 | 0.0219 | 0.408 | 1.55 | 1.17 | 1.69 |
| CCCCN1CC=CC23O[C@@H]4C=CCCOC(=O)C4[C@H]2C(=O)N(CCCCCCO)[C@@H]3C1=O (stereo not given in full) | 0.748 | -0.485 | -1.11 | -0.235 | -0.0631 | -0.274 | -0.117 | -0.413 | 0.999 | -0.324 |
| COC(=O)[C@@]1(Cc2ccc(OC)cc2)[C@H]2c3cc(C(=O)N4CCCC4)n(Cc4ccc(C)c(F)c4F)c3C[C@H]2CN1C(=O)c1ccccc1 | 1.48 | -2.34 | -0.401 | 2.14 | 1.3 | -0.0553 | -0.155 | 1.65 | 0.113 | 1.55 |
| C=CCNC(=O)[C@@H]1[C@H]2C(=O)O[C@H](c3ccccc3)[C@H](c3ccccc3)N2[C@H](c2ccc(O)cc2)[C@@]12C(=O)Nc1ccc(C#CCNC(N)=O)cc12 | 1.28 | -0.365 | -1.09 | -0.0555 | -0.28 | -0.124 | 0.157 | -0.125 | 1.4 | -0.234 |
| COc1ccc([Si](C)(C)[C@@H]2[C@@H](CC(=O)N3CCC[C@H]3CO)O[C@]3(C(=O)N(c4ccccc4)c4ccccc43)[C@H]2C)cc1 | 1.36 | -0.417 | 0.751 | 0.528 | -0.143 | -0.124 | 0.0328 | -0.0047 | 0.691 | 1.09 |
| CCCC[C@@H]1C[C@H]1[C@@H](NC(=O)c1ccccc1)c1ccc(C(=O)OC)cc1 | -0.541 | -1.15 | -1.9 | 0.155 | 0.685 | -0.0236 | -0.0849 | -1.02 | -0.679 | -0.0885 |
| CCOC(=O)C[C@H]1[C@H](OC(=O)c2ccccc2-c2ccccc2)[C@@H](NC(=O)CC(C)C)c2cc(OCCCO)ccc2N1C(=O)Cc1ccc(OC)cc1 | -0.0946 | -1.25 | -0.262 | -0.0904 | -0.265 | -0.0953 | 0.199 | -0.326 | 0.784 | -0.213 |
| CCOC(=O)C[C@H]1[C@H](OC(=O)c2cc3ccccc3oc2=O)[C@@H](NC(=O)c2ccccc2)c2cc(OCCCO)ccc2N1C(=O)c1ccc2ccccc2n1 | 0.55 | -0.765 | 0.782 | 0.183 | -0.505 | -0.0758 | -0.237 | -0.242 | 0.79 | 0.137 |
| C=CCOC(=O)[C@H]1[C@@H]2C(=O)O[C@@H](c3ccccc3)[C@@H](c3ccccc3)N2[C@@H](c2ccc(OCCOC(=O)[C@H]3C[C@H]4C(=O)N[C@@H](CCCCN(C)C)C(=O)N4[C@H]3c3ccc(O)cc3)cc2)[C@]12C(=O)Nc1ccc(I)cc12 | 1.4 | -0.151 | 1.21 | 0.536 | -0.62 | 0.114 | 0.275 | 1.14 | 1.64 | 0.864 |
| COc1ccc(CCNC(=O)[C@@H]2c3ccccc3C(=O)N(Cc3ccccc3Cl)[C@H]2c2ccc(CO)cc2)cc1 | 1.07 | -1.37 | 0.147 | -0.0739 | -0.0544 | -0.152 | 0.0611 | 0.395 | 0.412 | -0.473 |
